# Assay results as given in article PMC7862700, “An all-to-all approach to the identification of sequence-specific readers for epigenetic DNA modifications on cytosine”.
# Legend:
# Assay in all cases: DAPPL (digital affinity profiling via proximity ligation, sequencing); 10 mM Tris-HCl pH 7.5, 50 mM NaCl, 1 mM DTT, 4% glycerol, room temperature, 30 min; GST-TFs on glutathione beads, 16-mer random dsDNA library, 0.1% formaldehyde crosslink after washing; high values mean tight binding
# Settings in all cases: protein: recombinant; tags: N-terminal GST; dsDNA, one strand shown
# FLI1 = target: T1, FLI1 (Homo sapiens, UniProt Q01543 1-452)
# T1 sequence: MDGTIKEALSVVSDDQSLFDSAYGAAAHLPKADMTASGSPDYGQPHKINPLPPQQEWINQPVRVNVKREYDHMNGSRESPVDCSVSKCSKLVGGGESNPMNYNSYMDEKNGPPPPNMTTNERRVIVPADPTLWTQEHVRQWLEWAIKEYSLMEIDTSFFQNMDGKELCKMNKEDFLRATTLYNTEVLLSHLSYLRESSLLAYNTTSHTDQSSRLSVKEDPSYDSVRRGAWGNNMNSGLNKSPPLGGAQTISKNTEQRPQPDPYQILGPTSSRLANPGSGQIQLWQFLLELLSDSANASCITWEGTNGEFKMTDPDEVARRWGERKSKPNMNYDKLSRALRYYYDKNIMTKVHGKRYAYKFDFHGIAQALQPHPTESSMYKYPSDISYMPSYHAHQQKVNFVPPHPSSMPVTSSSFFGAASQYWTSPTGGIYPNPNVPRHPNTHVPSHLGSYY
# How it was run: (§1)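 After expression in yeast as GST fusions, human transcription factors were bound to glutathione beads, DNA-barcoded and mixed with a tag-only sample. The pools were incubated with 200 nmole of a 16-mer random double-stranded DNA library in Tris/NaCl/DTT/glycerol buffer (30 min, room temperature), washed and crosslinked with 0.1% formaldehyde. Proximity ligation with BsaI/T4 ligase ran for 1 h at 37 °C, before PCR amplification and sequencing on an Illumina NextSeq500. Binding signal is a hexamer's read frequency for a factor divided by its frequency for the tag-only sample.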
# ELK1 = target: T2, ELK1 (Homo sapiens, UniProt P19419 1-428)
# T2 sequence: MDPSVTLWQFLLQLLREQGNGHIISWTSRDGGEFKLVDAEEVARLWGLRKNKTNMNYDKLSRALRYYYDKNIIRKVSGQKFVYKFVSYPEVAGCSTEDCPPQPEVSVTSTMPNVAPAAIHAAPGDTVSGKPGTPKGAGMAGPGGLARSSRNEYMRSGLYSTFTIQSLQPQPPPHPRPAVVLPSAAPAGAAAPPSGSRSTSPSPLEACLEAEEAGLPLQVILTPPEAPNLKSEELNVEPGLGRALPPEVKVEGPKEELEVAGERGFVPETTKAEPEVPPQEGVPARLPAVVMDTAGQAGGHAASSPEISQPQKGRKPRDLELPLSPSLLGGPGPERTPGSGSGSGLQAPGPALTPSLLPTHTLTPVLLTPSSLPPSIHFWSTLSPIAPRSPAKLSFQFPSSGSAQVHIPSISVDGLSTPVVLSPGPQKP
# How it was run: as §1
# GABPA = target: T3, GABPA (Homo sapiens, UniProt Q06546 1-454)
# T3 sequence: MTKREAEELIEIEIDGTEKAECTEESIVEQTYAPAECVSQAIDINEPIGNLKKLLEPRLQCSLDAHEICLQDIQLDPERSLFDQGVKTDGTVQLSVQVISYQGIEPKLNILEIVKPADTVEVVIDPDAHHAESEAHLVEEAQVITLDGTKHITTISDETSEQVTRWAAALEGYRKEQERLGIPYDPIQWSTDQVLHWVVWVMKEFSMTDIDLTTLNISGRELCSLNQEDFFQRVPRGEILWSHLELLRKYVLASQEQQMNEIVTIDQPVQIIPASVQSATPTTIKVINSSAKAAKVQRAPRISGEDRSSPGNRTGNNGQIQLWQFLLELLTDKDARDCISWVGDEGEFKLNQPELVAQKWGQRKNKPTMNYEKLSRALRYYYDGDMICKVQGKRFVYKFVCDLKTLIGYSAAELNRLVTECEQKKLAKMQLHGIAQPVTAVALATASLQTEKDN
# How it was run: as §1
# ERG = target: T4, ERG (Homo sapiens, UniProt P11308 1-479)
# T4 sequence: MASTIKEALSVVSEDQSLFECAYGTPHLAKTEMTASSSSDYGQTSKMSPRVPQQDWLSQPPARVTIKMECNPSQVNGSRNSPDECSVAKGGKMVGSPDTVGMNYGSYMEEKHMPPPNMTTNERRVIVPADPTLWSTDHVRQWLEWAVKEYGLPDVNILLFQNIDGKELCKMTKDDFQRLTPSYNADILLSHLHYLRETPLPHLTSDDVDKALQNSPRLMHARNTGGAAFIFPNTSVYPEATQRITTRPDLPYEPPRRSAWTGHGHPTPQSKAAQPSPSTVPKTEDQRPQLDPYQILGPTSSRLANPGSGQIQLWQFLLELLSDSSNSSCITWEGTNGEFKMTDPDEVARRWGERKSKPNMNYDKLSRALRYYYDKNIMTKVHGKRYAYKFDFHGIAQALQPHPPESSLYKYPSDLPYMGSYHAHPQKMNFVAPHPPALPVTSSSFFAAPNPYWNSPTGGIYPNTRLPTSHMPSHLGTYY
# How it was run: as §1
# ELF1 = ELF1 (Homo sapiens, UniProt P32519 1-619)
# Chain of ELF1 (P32519 whole entry): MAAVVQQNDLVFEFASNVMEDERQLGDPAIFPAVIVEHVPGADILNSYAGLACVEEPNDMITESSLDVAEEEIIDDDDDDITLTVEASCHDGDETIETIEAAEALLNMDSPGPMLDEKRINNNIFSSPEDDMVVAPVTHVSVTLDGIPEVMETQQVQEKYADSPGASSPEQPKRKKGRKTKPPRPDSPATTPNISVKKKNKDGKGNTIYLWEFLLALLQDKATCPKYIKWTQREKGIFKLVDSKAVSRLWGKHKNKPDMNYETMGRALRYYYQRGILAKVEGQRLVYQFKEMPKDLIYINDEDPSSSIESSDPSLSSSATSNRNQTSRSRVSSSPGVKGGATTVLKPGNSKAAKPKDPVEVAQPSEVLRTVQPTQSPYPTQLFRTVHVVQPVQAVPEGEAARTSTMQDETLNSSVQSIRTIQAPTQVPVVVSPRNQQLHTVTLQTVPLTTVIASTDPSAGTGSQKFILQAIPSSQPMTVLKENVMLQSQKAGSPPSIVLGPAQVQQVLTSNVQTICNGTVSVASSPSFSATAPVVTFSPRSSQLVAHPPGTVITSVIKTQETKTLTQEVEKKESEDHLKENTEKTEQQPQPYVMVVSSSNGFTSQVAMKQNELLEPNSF
# How it was run: as §1
# EHF = target: T5, EHF (Homo sapiens, UniProt Q9NZC4 1-300)
# T5 sequence: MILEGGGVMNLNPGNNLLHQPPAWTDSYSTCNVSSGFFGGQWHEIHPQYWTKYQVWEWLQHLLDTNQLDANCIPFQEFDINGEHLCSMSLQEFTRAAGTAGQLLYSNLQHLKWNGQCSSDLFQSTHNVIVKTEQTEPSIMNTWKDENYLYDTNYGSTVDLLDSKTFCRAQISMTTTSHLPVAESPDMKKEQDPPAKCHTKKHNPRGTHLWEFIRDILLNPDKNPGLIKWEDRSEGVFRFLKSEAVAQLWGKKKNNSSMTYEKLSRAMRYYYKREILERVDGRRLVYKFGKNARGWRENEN
# How it was run: as §1
# SPI1 = SPI1 (Homo sapiens, UniProt P17947 1-270)
# How it was run: as §1
# SPIB = SPIB (Homo sapiens, UniProt Q01892 1-262)
# Chain of SPIB (Q01892 whole entry): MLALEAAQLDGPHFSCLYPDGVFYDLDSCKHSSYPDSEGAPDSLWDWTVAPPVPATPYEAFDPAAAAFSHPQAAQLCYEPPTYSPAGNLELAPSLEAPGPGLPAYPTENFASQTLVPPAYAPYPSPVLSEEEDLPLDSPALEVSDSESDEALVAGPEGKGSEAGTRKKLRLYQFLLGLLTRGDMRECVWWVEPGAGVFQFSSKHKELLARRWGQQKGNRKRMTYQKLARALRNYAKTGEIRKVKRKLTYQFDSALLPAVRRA
# How it was run: as §1
# ELK3 = target: T6, ELK3 (Homo sapiens, UniProt P41970 1-407)
# T6 sequence: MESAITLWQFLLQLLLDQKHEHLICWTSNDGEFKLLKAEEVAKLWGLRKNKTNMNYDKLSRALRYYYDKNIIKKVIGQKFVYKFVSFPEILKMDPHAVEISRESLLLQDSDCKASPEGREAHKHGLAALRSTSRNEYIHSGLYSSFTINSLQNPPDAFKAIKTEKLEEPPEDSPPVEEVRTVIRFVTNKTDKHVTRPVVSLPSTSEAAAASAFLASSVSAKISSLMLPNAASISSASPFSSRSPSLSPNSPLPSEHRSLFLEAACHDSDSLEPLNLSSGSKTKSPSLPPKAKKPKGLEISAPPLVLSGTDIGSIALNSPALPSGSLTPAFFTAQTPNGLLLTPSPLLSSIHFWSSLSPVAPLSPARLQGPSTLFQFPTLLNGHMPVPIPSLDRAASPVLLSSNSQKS
# How it was run: as §1
sequence,measurement,setting,value
CGGAAC,binding signal,FLI1,"1.16 fold enrichment (6-mer frequency, TF over GST control)"
same,binding signal,ELK1,"1.18 fold enrichment (6-mer frequency, TF over GST control)"
same,binding signal,GABPA,"1.05 fold enrichment (6-mer frequency, TF over GST control)"
same,binding signal,ERG,"1.22 fold enrichment (6-mer frequency, TF over GST control)"
same,binding signal,ELF1,"1.04 fold enrichment (6-mer frequency, TF over GST control)"
same,binding signal,EHF,"1.2 fold enrichment (6-mer frequency, TF over GST control)"
same,binding signal,SPI1,"1.29 fold enrichment (6-mer frequency, TF over GST control)"
same,binding signal,SPIB,"1.29 fold enrichment (6-mer frequency, TF over GST control)"
same,binding signal,ELK3,"1.21 fold enrichment (6-mer frequency, TF over GST control)"
